# Rows were chosen to be rich in hits. Some 2.4% of all compounds tested hit in one or more screens of this group.
# CHO-K1 Ca antag = M1 antagonist counterscreen hit in parental CHO-K1 cells; ATP-induced calcium, Fluo-8 fluorescence; inhibition, % at 3 µM; 360,000 compounds, 0.6% hits; AID 602250;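 active means inhibition above a per-plate cutoff, the plate's mean sample inhibition plus 3 SD, cut at about 24% in these data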;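 further: 0% = DMSO plus EC80 ATP and 100% = DMSO alone without ATP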
# CHO-K1 Ca ag = M1 agonist counterscreen hit in parental CHO-K1 cells; Fluo-8 calcium fluorescence; scaled to maximal ATP response, vehicle zero; activation, % at 3 µM; 360,000 compounds, 0.48% hits; in the data active means activation above about 15%;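 further: untransfected CHO-K1 host cells lacking M1 receptor as counterscreen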
# CHRM1 PAM = potentiates human M1 receptor response to acetylcholine; activation, % at 3 µM; P11229; AID 588819; CHO-K1 hM1, Fluo-8 calcium fluorescence, ACh EC20; 0% = ACh EC20, 100% = maximal ACh; 360,000 compounds, 0.088% hits; in the data active means activation above about 19%, passing the limit was not always enough
# Target sequence (P11229 whole entry, looked up): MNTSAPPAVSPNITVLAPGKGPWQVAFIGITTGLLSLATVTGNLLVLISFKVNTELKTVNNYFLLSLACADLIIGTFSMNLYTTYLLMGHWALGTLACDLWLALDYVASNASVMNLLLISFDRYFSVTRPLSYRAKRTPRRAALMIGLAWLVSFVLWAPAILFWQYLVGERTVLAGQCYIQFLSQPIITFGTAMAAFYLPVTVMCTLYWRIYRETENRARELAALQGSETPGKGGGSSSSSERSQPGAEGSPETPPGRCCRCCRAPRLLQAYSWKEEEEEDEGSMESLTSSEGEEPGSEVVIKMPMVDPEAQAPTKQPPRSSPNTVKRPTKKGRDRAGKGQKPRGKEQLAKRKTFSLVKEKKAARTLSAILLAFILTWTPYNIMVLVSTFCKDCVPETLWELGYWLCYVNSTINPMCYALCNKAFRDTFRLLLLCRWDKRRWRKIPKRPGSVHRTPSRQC
# M1 ag = activates human CHRM1 receptor | P11229 | CHO-K1 hM1, Fluo-8 calcium fluorescence, agonist mode; 0% DMSO, 100% acetylcholine EC100 | activation, % at 3 µM | 360,000 compounds, 0.33% hits;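 active means activation above the run's mean compound activation plus 3 SD, cut at about 16% in these data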;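 further: peak over basal fluorescence ratio within a 140 s kinetic read after compound addition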
# M1 antag = blocks human M1 muscarinic receptor. P11229. CHO-K1 hM1, Fluo-8 calcium fluorescence, ACh EC80 antagonist. inhibition, % at 3 µM. 360,000 compounds, 1.3% hits. AID 588852;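 active means percent inhibition above its own plate's cutoff, namely the mean of that plate's compound wells plus 3 SD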;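 further: peak over basal fluorescence ratio during 140 s after agonist addition; 0% = ACh EC80 plus DMSO and 100% = DMSO alone without agonist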
# CHO-K1 Ca PAM = M1 PAM counterscreen hit in parental CHO-K1 cells | 360,000 compounds, 0.02% hits | ATP EC20, Fluo-8 calcium fluorescence; 0% at ATP EC20, 100% at ATP max | activation, % at 3 µM;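 active means activation above the run cutoff, the mean activation of all test compounds plus 3 SD, cut at about 40% in these data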;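 further: peak over basal fluorescence ratio in a 140 s read after ATP addition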
# An asterisk follows results filed as active.
SMILES,CHO-K1 Ca antag,CHO-K1 Ca ag,CHRM1 PAM,M1 ag,M1 antag,CHO-K1 Ca PAM
Nc1c(C(=O)NCc2ccccc2)nnn1Cc1ccc(F)cc1,-9,4,4,20*,-5,17
CCOC(=O)N1CCN(c2ccc(C(=O)c3ccccc3)cc2F)CC1,-4,1,3,1,-7,10
CC(=O)c1ccc(NC(=S)NCCc2ccc(S(N)(=O)=O)cc2)cc1,-21,3,3,-4,-4,3
CCOC(=O)c1cc(-c2ccccc2)sc1NC(=O)C(C)OC(=O)c1ccncc1 (configuration not stated),-15,1,10,-6,-5,24
COc1cc(OC)c2c(c1)OC(=O)CC2c1ccc2c(c1)OCO2 (configuration not stated),-10,0,4,-1,-4,7
CCNC(=S)NNC(=S)NCc1ccccc1,-11,0,-4,-2,2,5
C(#Cc1ccccc1)C[N+]1(CC#Cc2ccccc2)CCCCC1,4,-1,-36,-14,60*,1
c1ccc2c3c([nH]c2c1)CCNC3,-6,1,-8,27*,-4,20
COc1cccc(C(=O)NCC(c2ccc3c(c2)OCO3)N2CCN(c3ccc(F)cc3)CC2)c1 (configuration not stated),0,1,-26,-7,28*,-12
CCCc1nc(NCc2ccccn2)c2nnn(Cc3ccccc3F)c2n1,30*,0,5,0,0,-3
CC(=O)c1ccc(NC(=O)C2C3C=CC(C3=C(c3ccccc3)c3ccccc3)C2C(=O)O)cc1 (configuration not stated),-4,0,-3,-7,-3,-10
N#Cc1ccsc1NC(=O)CCc1ccccc1,-10,1,7,-2,-6,16
COC(=O)c1cc(NC(=O)CN2CCc3cc4c(cc3C2)OCCCO4)cc(C(=O)OC)c1,2,-1,7,-9,-16,8
O=C(NCCCn1ccnc1)c1cc(-c2cccnc2)nc2ccc(Br)cc12,-2,17*,7,-6,-1,4
O=C(CCS(=O)(=O)c1ccccc1)N(CCCN1CCOCC1)c1nc2ccc(F)cc2s1,-7,4,-4,-6,9,-11
COC(=O)CCCCCCCCCCN1CCCCC1,-4,2,-24,-8,27*,16
N#Cc1ccc(OCC(O)CN2CCN(C(c3ccccc3)c3ccccc3)CC2)cc1 (configuration not stated),-10,2,-34,-12,88*,19
CN(C(=O)CCc1nnc(-c2ccc(-c3ccccc3)cc2)o1)C1CCOCC1,2,17*,-10,4,19,-6
CC(C)(CNC(=O)C1CCCC1)CNC(=O)C1CCCC1,-8,0,-2,-3,2,6
O=C(COC(=O)c1ccc(F)cc1F)NCCNC(=O)COC(=O)c1ccc(F)cc1F,-6,1,6,1,-3,10
CCC(=O)N1CCCc2cc(S(=O)(=O)N3CCN(c4ncccn4)CC3)ccc21,24*,0,6,1,5,1
COc1cccc(-c2nc(CS(=O)(=O)CC(=O)NCCCN3CCN(C)CC3)c(C)o2)c1,-14,0,3,-5,-5,10
Cc1ccc(CN(C)C[C@@H]2OCc3cnnn3CCCC(=O)N([C@H](C)CO)C[C@H]2C)cc1,8,0,6,-9,-11,2
CCn1c(C)nc2cc(C(=O)OC(C(F)(F)C(F)F)C(F)(F)C(F)F)ccc21,45*,14,-12,1,29*,-11
CCc1nc2ccc(C(=O)N3CCN(c4cccc(C(F)(F)F)c4)CC3)cc2nc1CC,-17,0,-23,-6,47*,18
SMILES,CHO-K1 Ca antag,CHO-K1 Ca ag,CHRM1 PAM,M1 ag,M1 antag,CHO-K1 Ca PAM
Cc1ccc(C2C(C#N)=C(N)SC(N)=C2C#N)c(C)c1,16,12,-3,20*,12,-4
CNC(=O)c1ccc(CN(C)CC(=O)Nc2ccccc2C(=O)NC2CC2)cc1,-10,0,-8,-2,7,-12
Cc1cc(OCCCCN2C(=O)NC(C)(C)C2=O)ccc1[N+](=O)[O-],-5,17*,-10,-2,8,-4
CCOc1ccccc1OCCN1CCC(Cc2ccccc2)CC1,-2,3,-9,-9,9,14
CC(CN1CCCCC1)OC(=O)c1cc2ccccc2o1 (configuration not stated),-4,1,-17,-5,37*,10
O=[N+]([O-])c1ccc(OCCCCN2CCc3ccccc3C2)cc1,-6,2,-20,-8,22,9
c1ccc(C(c2ccccc2)c2noc(CN3CCN(CC4CC4)CC3)n2)cc1,13,0,-27,-8,94*,7
O=[N+]([O-])c1ccc(NC(=S)NCCc2ccccc2)cc1,23,12,-28,-4,39*,-9
CCCN1CCC(=O)N([C@H](CN=[N+]=[N-])Cc2ccccc2)CC1,0,0,-3,-13,2,9
COc1ccc(CCN(C)C(=O)Cc2ccc(-c3ccccc3)cc2)cc1OC,24*,12,-6,2,10,-26
Cc1ccc(CCNC(=O)C2CCCN(c3ncnc4c3nc3n4CCCCC3)C2)cc1 (configuration not stated),-10,1,6,-4,-13,14
CN(Cc1ccc(F)cc1)C(=O)CNC(=O)c1cccs1,-13,1,14,-3,-11,5
CN=c1c([N+](=O)[O-])nn(-c2ccc3c(c2)OCCO3)n1O,7,0,20,1,-17,-6
CC(O)(C#CCN1CCOCC1)c1ccccc1 (configuration not stated),-3,0,-5,-1,-10,1
COc1ccc(C2C3=C(CCCC3=O)Nc3n[nH]c(C)c32)cc1OC (configuration not stated),-17,4,5,-2,-2,27
CCCCOc1c(Br)cc(/C=N/O)cc1OCC,-4,0,4,-5,-18,15
NCCC(=O)N1c2ccccc2Sc2ccc(Cl)cc21,5,1,-30,-8,91*,10
